Compound activity as filed in PubChem BioAssay.
IDE cell activ: human IDE activators in live cells, primary screen, fluorescence polarization, HEK cells, FAbeta-B substrate; 340,000 tested, 0.073% active; activation, % at 5.96 µM; AID 493087, 2011; FAbeta-B cleavage; 0% vehicle, 100% cell-free pure enzyme wells;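 active means activation above the mean of all tested compounds plus 3 SD, set per screening campaign, cut at about 17% in these data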
Calb FLC: C. albicans growth inhibition with fluconazole, primary screen, CaCi-2 strain, Alamar Blue fluorescence | 300,000 tested, 0.57% active | AID 1979, 2009 | C. albicans CaCi-2 (fluconazole-resistant clinical isolate) + fluconazole, 48 h | growth inhibition, % (concentration not given with the values);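 active means growth inhibition above about 58% in most replicates, limit read from the data, passing the limit was not always enough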;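 further: all wells also contain fluconazole at 8 µg/ml as a sub-toxic cotreatment; 0% = median of DMSO wells and 100% = median of geldanamycin control wells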
Rin1-Abl PPI inh: inhibitors of Rin1-Abl protein binding, primary screen, biochemical, TR-FRET. 360,000 tested, 0.4% active. Tyrosine-protein kinase ABL1 (Homo sapiens) + Ras and Rab interactor 1 (Homo sapiens), …. inhibition, % at 7.35 µM. AID 588664, 2011; in the data active means inhibition above about 5%, passing the limit was not always enough
TPT1 inhibitor: Candida albicans TPT1 enzyme inhibitors, primary screen, biochemical, fluorescence polarization; recombinant caTPT1, FP RNA substrate dephosphorylation; tRNA 2'-phosphotransferase TPT1 (Candida albicans SC5314); AID 1962, 2009; inhibition, % at 5 µM; 300,000 tested, 0.81% active;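 active means inhibition above the mean of all tested compounds plus 3 SD, set per screening campaign, cut at about 24% in these data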;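 further: plate controls were DMSO alone for no effect and ferristatin control at 100 nM for full effect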
Rpn11 block: Rpn11 (PSMD14) deubiquitinase inhibitors, primary screen, biochemical, fluorescence polarization, uHTS; inhibition, % at 20 µM; human 26S proteasome, Ub4-pepOG fluorescence polarization; 20S core pre-blocked with epoxomicin; 360,000 tested, 0.59% active;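 active means inhibition at 20 µM, scaled to each plate's controls, above about 33%, limit read from the data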
Target sequence (O00487 whole entry, looked up): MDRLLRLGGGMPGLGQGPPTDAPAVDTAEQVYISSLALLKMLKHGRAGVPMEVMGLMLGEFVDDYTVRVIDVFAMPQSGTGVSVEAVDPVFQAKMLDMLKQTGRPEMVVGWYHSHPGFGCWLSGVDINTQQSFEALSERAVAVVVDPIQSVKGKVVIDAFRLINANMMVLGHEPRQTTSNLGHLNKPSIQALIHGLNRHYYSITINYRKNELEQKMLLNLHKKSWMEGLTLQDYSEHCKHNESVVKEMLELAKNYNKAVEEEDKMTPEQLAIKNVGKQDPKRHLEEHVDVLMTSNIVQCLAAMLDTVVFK
IDE cell inh: human IDE inhibitors in live cells, primary screen, fluorescence polarization, HEK cells, FAbetaB substrate. AID 434962, 2010. 320,000 tested, 0.41% active. Insulin-degrading enzyme (Homo sapiens), P14735. inhibition, % at 5.59 µM. FAbetaB cleavage;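 active means percent inhibition above the average of all tested compounds plus 3 SD, set per screening campaign, cut at about 16% in these data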;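 further: IDE supplied by intact live HEK cells; FP after avidin binding of uncleaved biotin substrate so inhibition keeps polarization high; 0% = DMSO wells and 100% = 60 µM reference IDE inhibitor Ii1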
TPT1 inh confirm: Candida albicans TPT1 inhibitors, confirmation, biochemical, fluorescence polarization, triplicate. shares compounds with TPT1 inhibitor. recombinant caTPT1, RNase T1 coupled. inhibition, % at 5 µM. 2,400 tested, 74% active;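 active means inhibition above the primary screen limit, the mean inhibition of all tested compounds plus 3 SD, cut at about 25% in these data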
RNase T1 inh: RNase T1 inhibitors, counter-screen for TPT1 inhibitor project, biochemical, fluorescence polarization. shares compounds with TPT1 inhibitor. RNase T1 cleavage, 1536-well. inhibition, % at 5 µM. 2,400 tested, 83% active. AID 2153, 2009;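 active means inhibition above the solvent-only control well mean plus 3 SD, limit set per screening run, cut at about 23% in these data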;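 further: plate controls were DMSO wells with enzyme for no effect and wells without RNase T1 for full effect; inhibitors block cleavage so intact labeled substrate keeps polarization high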
Target sequence (P00651 whole entry, looked up): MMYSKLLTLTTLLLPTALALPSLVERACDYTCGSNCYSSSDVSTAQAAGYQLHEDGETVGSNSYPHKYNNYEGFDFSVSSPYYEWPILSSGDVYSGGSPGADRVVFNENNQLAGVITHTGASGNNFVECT
IDE cell inh cf: human IDE inhibitors in live cells, confirmation, fluorescence polarization, HEK cells, FAbetaB substrate; shares compounds with IDE cell inh; FAbetaB cleavage; inhibition, % at 5.59 µM; 1,200 tested, 51% active; AID 435028, 2010;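 active means mean inhibition across triplicate wells above the cutoff set by the earlier primary insulin-degrading enzyme screen, cut at about 16% in these data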;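 further: 0% = DMSO wells and 100% = 60 µM reference IDE inhibitor Ii1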
HEK cytotox: cytotoxicity in HEK cells, cytotoxicity control for IDE inhibitor project, cell-based, luminescence | shares compounds with IDE cell inh | HEK293 cytotoxicity, ATP luminescence | inhibition, % at 5.59 µM | 1,200 tested, 28% active | AID 449730, 2010; in the data active means inhibition above about 22%;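 further: 0% = vehicle wells and 100% = reference cytotoxic drug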
Rpn11 confirm: Rpn11 (PSMD14) deubiquitinase inhibitors, confirmation, biochemical, fluorescence polarization, single concentration | shares compounds with Rpn11 block | purified human 26S proteasome, Ub4-pepOG fluorescence polarization; proteasome pretreated with epoxomicin | inhibition, % at 20 µM | 1,900 tested, 29% active | AID 602318, 2012
MMP-2 inh: MMP-2 enzyme inhibition, confirmation, counter-screen for RPN11 inhibitor project, biochemical, fluorescence, single concentration. inhibition, % at 20 µM. shares compounds with Rpn11 block. recombinant MMP-2, FRET peptide cleavage fluorescence. 1,900 tested, 4% active;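 further: human MMP-2 activated beforehand with APMA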
Thrombin FP: bovine thrombin protease inhibition, confirmation, counter-screen for Rpn11 inhibitor project, biochemical, fluorescence polarization, single concentration; shares compounds with Rpn11 block; bovine thrombin cleavage of Ub4-pepOG; inhibition, % at 20 µM; 1,900 tested, 13% active;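 active means mean inhibition at least 40% at 20 µM, or signal 3 deviations below plate average, so some actives read negative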;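 further: plate controls were thrombin with DMSO for no effect and buffer wells lacking thrombin for full effect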
Starred values were filed as active, the others as inactive; . = not tested or not shown. A selection: hits, their analogues and other compounds. The true share with any hit is near 2.3%. Unless noted, no stated cut-off is given here; in the data, active means inhibition above about 40%; inactive means the rest.

SMILES	IDE cell activ	Calb FLC	Rin1-Abl PPI inh	TPT1 inhibitor	Rpn11 block	IDE cell inh	TPT1 inh confirm	RNase T1 inh	Rpn11 confirm	MMP-2 inh	Thrombin FP	others
NC(=O)c1cc(Cl)ccc1OCC(=O)NC1CC1	1.8	.	-2.6	.	2.0	-2.4	.	.	.	.	.
O=C(Nc1ccccc1)N1CCCN(c2ccc(C(F)(F)F)cn2)CC1	0.5	10.9	4.5	0.4	3.5	-4.3	.	.	.	.	.
CCc1noc(C)c1C(=O)Nc1nc(-c2ccc(OC)c(OC)c2)cs1	4.3	0.0	-1.0	6.8	6.7	3.4	.	.	.	.	.
Nc1nc2ccccc2n1C(=O)c1ccccc1	-0.1	4.9	0.7	-4.8	-7.7	-3.1	.	.	.	.	.
CCOc1cc(/C=C/C(=O)c2ccc(OC)c(CN3CCOCC3)c2)cc(Br)c1O	-74.5	3.8	-4.1	55.4*	67.5*	94.2*	80.6*	85.9*	72.2*	2.2	79.9*	IDE cell inh cf=149.7*;HEK cytotox=22.2*
Cc1cc(/C=C2\SC(=S)NC2=O)c(C)n1-c1ccccc1	.	26.8	-3.5	72.6*	109.1*	12.5	69.1*	83.2*	76.6*	27.8	59.7*
COc1cc(OC)c(OC)cc1/C=C1\Oc2cc(OS(C)(=O)=O)ccc2C1=O	-20.4	4.3	-2.7	75.0*	96.7*	19.9*	71.5*	77.7*	69.2*	4.6	-12.1	IDE cell inh cf=17.8*;HEK cytotox=6.0
O=C(C[C@H]1C[C@H](C(=O)N2CCOCC2)[C@@]2(CCC3CCCC3)c3[nH]c4cc(-c5ccco5)ccc4c3CCN2C1=O)NCCN1CCOCC1	3.2	.	0.1	.	17.2	.	.	.	.	.	.
COc1ccc(-n2c(C)cc(/C=C3\SC(=S)NC3=O)c2C)cc1	-2.2	-2.3	2.2	30.5*	44.9*	1.3	24.5*	36.5*	34.2	22.4	11.8
COC(=O)c1ccc(Oc2c(Cl)cccc2[N+](=O)[O-])cc1	-3.3	10.8	-0.8	-7.6	-10.6	9.8	.	.	.	.	.
CN(C)c1ccc(/C=C/c2nc3ccccc3s2)cc1	-3.6	-19.3	-3.6	110.9*	49.1*	14.1	113.3*	114.1*	32.1	-5.5	24.2
